Laboratory results published in the supplement of paper PMC13380429.

Tested on: Vero E6 infected with SARS-CoV-2
Assay: inhibition of SARS-CoV-2 cytopathic effect; higher = more antiviral protection, active = above 15
Settings: 48 h

SMILES	inhibition of SARS-CoV-2 cytopathic effect (1 nM)	inhibition of SARS-CoV-2 cytopathic effect (8.33 nM)	inhibition of SARS-CoV-2 cytopathic effect (100 nM)	inhibition of SARS-CoV-2 cytopathic effect (833.33 nM)	inhibition of SARS-CoV-2 cytopathic effect (10000 nM)
COc1cc(Oc2ccnc3cc(OC)c(OC)cc23)ccc1NC(=O)NC(C)c1nccs1 (stereo not given)	-1.6% (inactive)	0.95% (inactive)	1.7% (inactive)	0.48% (inactive)	-1.8% (inactive)
CN(C)CCN1C(=O)c2cccc3cc(N)cc(c23)C1=O [amonafide]	4.04% (inactive)	2.14% (inactive)	1.57% (inactive)	3.27% (inactive)	-6.16% (inactive)
C=CCNC1=C2C[C@@H](C)C[C@H](OC)[C@H](O)[C@@H](C)/C=C(\C)[C@H](OC(N)=O)[C@@H](OC)/C=C\C=C(/C)C(=O)NC(=CC1=O)C2=O [tanespimycin]	-1.35% (inactive)	-0.13% (inactive)	-4.27% (inactive)	-0.63% (inactive)	3.92% (inactive)
Cc1ccc(OC[C@@H](O)[C@H](C)NC(C)C)c2c1CCC2 (racemic)	-1.05% (inactive)	-1.6% (inactive)	-1.43% (inactive)	-0.36% (inactive)	-1.51% (inactive)
C[C@]12N[C@H](Cc3ccccc31)c1ccccc12 [dizocilpine-(-)]	1.97% (inactive)	1.82% (inactive)	1.33% (inactive)	1.1% (inactive)	-0.44% (inactive)
COc1ccncc1C(=O)NC(=O)Nc1ccc(-c2ccccc2)c(C(F)(F)F)c1 [S1P1-agonist-III]	-0.34% (inactive)	-0.01% (inactive)	-0.43% (inactive)	-0.2% (inactive)	-2.64% (inactive)
O=C(O)COCCN1CCN(C(c2ccccc2)c2ccc(Cl)cc2)CC1 (stereo not given) [cetirizine]	-1.03% (inactive)	1.14% (inactive)	-0.08% (inactive)	0.99% (inactive)	-2.71% (inactive)
CCOC(=S)SSC(=S)OCC [dixanthogen]	-1.96% (inactive)	-1.61% (inactive)	-1.47% (inactive)	-0.83% (inactive)	1.23% (inactive)
CC(C)OC(=O)OCOP(=O)(CO[C@H](C)Cn1cnc2c(N)ncnc21)OCOC(=O)OC(C)C [tenofovir-disoproxil]	0.65% (inactive)	-1.58% (inactive)	3.17% (inactive)	-4% (inactive)	-9.11% (inactive)
NC(=O)NCCC[C@H](N)C(=O)O [L-citrulline]	0.06% (inactive)	-1.99% (inactive)	1.8% (inactive)	2.58% (inactive)	1.61% (inactive)
COc1cc(OC)c(C(=O)CCCN2CCCC2)c(OC)c1 [buflomedil]	1.62% (inactive)	0.64% (inactive)	4.02% (inactive)	3.26% (inactive)	1.28% (inactive)
CC1CC(OC(=O)C(O)c2ccccc2)CC(C)(C)N1C (stereo not given) [eucatropine]	0.81% (inactive)	3.45% (inactive)	1.74% (inactive)	0.69% (inactive)	0% (inactive)
Clc1ccc(Cn2c(CN3CCCC3)nc3ccccc32)cc1 [clemizole]	-3.82% (inactive)	-2.64% (inactive)	-3.58% (inactive)	-3.06% (inactive)	-6.74% (inactive)
CN1CCN(c2c(F)cc3c(=O)c(C(=O)O)cn4c3c2SCC4)CC1 [rufloxacin]	0.11% (inactive)	-1.78% (inactive)	0.94% (inactive)	1.64% (inactive)	-3.47% (inactive)
CN(C)c1cccc(-c2c3c(=O)n(-c4ccccc4Cl)[nH]c3cc(=O)n2C)c1	-1.01% (inactive)	2.2% (inactive)	0.39% (inactive)	-1.67% (inactive)	9.86% (inactive)
CC(C)(C)C(=O)C(Oc1ccc(Cl)cc1)n1ccnc1 (stereo not given) [climbazole]	-1.08% (inactive)	1.03% (inactive)	-1.59% (inactive)	-1.58% (inactive)	0.15% (inactive)
CC(C)(C)c1ccc(-c2nc3c(N4CCN(Cc5ccc6nccnc6c5)CC4)cccc3[nH]2)cc1	1.45% (inactive)	1.91% (inactive)	1.44% (inactive)	-0.5% (inactive)	4.93% (inactive)
CN(c1ccc(NC(=O)Nc2ccccc2)cc1)S(=O)(=O)c1cnn(-c2ccc(F)cc2)c1	2.37% (inactive)	2.39% (inactive)	0.06% (inactive)	-1.77% (inactive)	0.18% (inactive)

SMILES	inhibition of SARS-CoV-2 cytopathic effect (1 nM)	inhibition of SARS-CoV-2 cytopathic effect (8.33 nM)	inhibition of SARS-CoV-2 cytopathic effect (100 nM)	inhibition of SARS-CoV-2 cytopathic effect (833.33 nM)	inhibition of SARS-CoV-2 cytopathic effect (10000 nM)
Fc1ccc(CN2CCC(Nc3ccc(C(F)(F)F)nn3)CC2)cc1F	0.35% (inactive)	2.13% (inactive)	2.17% (inactive)	1.38% (inactive)	-6.9% (inactive)
Nc1nc(NCCc2ccc(O)cc2)nc2nc(-c3ccco3)nn12	0.11% (inactive)	-0.03% (inactive)	-0.54% (inactive)	-1.25% (inactive)	-5.15% (inactive)
CN=c1nc(-c2ccccc2)n(-c2ccccc2)s1	1.73% (inactive)	0.95% (inactive)	-0.38% (inactive)	0.89% (inactive)	-1.43% (inactive)
CC(=O)N[C@H]1[C@H]([C@H](O)[C@H](O)CO)OC(O)(C(=O)O)C[C@@H]1O (mixture of isomers) [aceneuramic-acid]	-6.31% (inactive)	1.91% (inactive)	-1.39% (inactive)	-2.36% (inactive)	-0.15% (inactive)
CC[C@H]1OC(=O)[C@H](C)[C@@H](O[C@H]2C[C@@](C)(OC)[C@@H](O)[C@H](C)O2)[C@H](C)[C@@H](O[C@@H]2O[C@H](C)C[C@H](N(C)C)[C@H]2O)[C@](C)(O)C[C@@H](C)CN(C)[C@H](C)[C@@H](O)[C@]1(C)O [azithromycin]	0.31% (inactive)	1.86% (inactive)	2% (inactive)	0.56% (inactive)	0.92% (inactive)
O=C(O[C@H]1[C@H](OC(=O)c2cccnc2)[C@@H](OC(=O)c2cccnc2)[C@H](OC(=O)c2cccnc2)[C@@H](OC(=O)c2cccnc2)[C@H]1OC(=O)c1cccnc1)c1cccnc1 [inositol-hexanicotinate]	2.01% (inactive)	3.15% (inactive)	2.82% (inactive)	0.04% (inactive)	0.85% (inactive)
COc1cc2ncnc(Nc3ccc(O)c(Br)c3)c2cc1OC	0.67% (inactive)	-0.59% (inactive)	-3.04% (inactive)	-5.16% (inactive)	-9.51% (inactive)
CC(=O)O[C@H]1Cc2ccccc2N(C(N)=O)c2ccccc21 [eslicarbazepine-acetate]	3.04% (inactive)	-0.54% (inactive)	1.48% (inactive)	0.03% (inactive)	1.45% (inactive)
Cc1cccc(-c2n[nH]cc2-c2ccc3ncccc3n2)n1 [repsox]	-0.69% (inactive)	2.3% (inactive)	-2.26% (inactive)	-4.59% (inactive)	-4.62% (inactive)
C=C1C(=O)O[C@@H]2[C@H]3C(C)=CC[C@@]34O[C@@]4(C)CC[C@@H]12 [arglabin]	-2.02% (inactive)	1.39% (inactive)	-0.31% (inactive)	-1.74% (inactive)	29.2% (active)
O=c1[nH]c(=O)n([C@H]2C[C@H](O)[C@@H](CO)O2)cc1I [idoxuridine]	1.04% (inactive)	-1.19% (inactive)	2.65% (inactive)	-0.31% (inactive)	-2.33% (inactive)
CO[C@H]1/C=C/O[C@@]2(C)Oc3c(C)c(O)c4c(O)c(c(/C=N/N=C/N5CCCCC5)c(O)c4c3C2=O)NC(=O)/C(C)=C\C=C\[C@H](C)[C@H](O)[C@@H](C)[C@@H](O)[C@@H](C)[C@H](OC(C)=O)[C@@H]1C	5.27% (inactive)	5.73% (inactive)	6.01% (inactive)	4.61% (inactive)	3.27% (inactive)
COc1cc(OC)c(OC)cc1C=O [asaraldehyde]	-1.46% (inactive)	-1.92% (inactive)	-1.24% (inactive)	-1.97% (inactive)	0.07% (inactive)
C[C@H](NC[C@H](O)CP(=O)(O)Cc1ccccc1)c1ccc(Cl)c(Cl)c1	2.41% (inactive)	3.89% (inactive)	1.35% (inactive)	1.79% (inactive)	4.47% (inactive)
COc1cc(OCc2cccc(-c3ccccc3)c2C)cc(OC)c1CN1CCCC[C@H]1C(=O)O [PD1-PDL-inhibitor-1]	-2.92% (inactive)	1.37% (inactive)	5.72% (inactive)	0.14% (inactive)	0.4% (inactive)
O=C(Nc1ccc([N+](=O)[O-])cc1Cl)c1cc(Cl)ccc1O [niclosamide]	-0.87% (inactive)	-2.63% (inactive)	0.39% (inactive)	11.4% (inactive)	4.29% (inactive)
CC1CS(=O)(=O)CCN1/N=C/c1ccc([N+](=O)[O-])o1 (stereo not given) [nifurtimox]	-0.09% (inactive)	0.8% (inactive)	-1.28% (inactive)	2.01% (inactive)	1.23% (inactive)
